Experimental data as given in paper PMC5540273 (PLoS ONE, 2017).
Where two headings read alike, the source gives them in different places.

Experiments:
Details in all cases: n = 1
[1] = tested on: CSNK1A1
[2] = tested on: CSNK1D
[3] = tested on: CSNK1E
[4] = tested on: CSNK1G1
[5] = tested on: CSNK1G2
[6] = tested on: CSNK1G3
[7] = tested on: CSNK2A1
[8] = tested on: CSNK2A2
[9] = tested on: T1, CTK
T1 construct: gene MATK

[10] = tested on: DAPK1
[11] = concentration: 1 μM, replicates: in singlicate
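Note: KINOMEscan kinase panel screen.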

Structure (SMILES) | %Inh [1, 11] | %Inh [2, 11] | %Inh [3, 11] | %Inh [4, 11] | %Inh [5, 11] | %Inh [6, 11] | %Inh [7, 11] | %Inh [8, 11] | %Inh [9, 11] | %Inh [10, 11] | %Inh ([1]; 1 µM) | %Inh ([2]; 1 µM) | %Inh ([3]; 1 µM) | %Inh ([4]; 1 µM) | %Inh ([5]; 1 µM) | %Inh ([6]; 1 µM) | %Inh ([7]; 1 µM) | %Inh ([8]; 1 µM) | %Inh ([9]; 1 µM) | %Inh ([10]; 1 µM)
O=C(O)COc1ncnc2cc(-c3ccc4[nH]ncc4c3)sc12 | 33% | 0% | 0% | 17% | 10% | 34% | 37% | 20% | 14% | 17% |  |  |  |  |  |  |  |  |  | 
Cc1ccc(NC(=O)Nc2cccc(C(F)(F)F)c2)cc1 [GSK955403] |  |  |  |  |  |  |  |  |  |  | 0% | 0% | 0% | 0% | 1% | 0% | 1% | 0% | 0% | 18%
Cc1cccc(-c2nc(-c3ccc(S(C)(=O)=O)cc3)sc2-c2ccnc(NCCc3ccccc3)c2)c1 | 0% | 1% | 8% | 5% | 1% | 0% | 0% | 28% | 0% | 0% |  |  |  |  |  |  |  |  |  | 
Fc1cccc(COc2nnc(-c3ccc4c(c3)CCO4)o2)c1 | 0% | 0% | 0% | 10% | 4% | 0% | 42% | 60% | 0% | 24% |  |  |  |  |  |  |  |  |  | 
Cc1c(O)cccc1Nc1ccnc2ccc(C(F)(F)F)cc12.Cl [GW466413] | 0% | 0% | 22% | 0% | 0% | 0% | 0% | 0% | 0% | 0% |  |  |  |  |  |  |  |  |  | 
CC(C)(C)c1ccc(C(=O)Nc2cn3cc(Cl)ccc3n2)cc1 | 19% | 67% | 59% | 0% | 16% | 0% | 0% | 0% | 0% | 20% |  |  |  |  |  |  |  |  |  | 
O=C(Nc1n[nH]c2nc(-c3nccs3)c(Br)cc12)C1CC1 [SB-742251] | 0% | 21% | 14% | 13% | 0% | 0% | 0% | 36% | 15% | 0% |  |  |  |  |  |  |  |  |  | 
O=C(Nc1n[nH]c2cc(-c3cccc(F)c3F)ccc12)C1CC1 [SB-733894] | 16% | 17% | 0% | 0% | 4% | 0% | 0% | 29% | 56% | 20% |  |  |  |  |  |  |  |  |  | 
